Experimental data from PubChem BioAssay AID1159580 (chemical genetic matrix, 2015).
Hit rate of the full screen: of about 5,500 compounds, about 2,000 (36%) were called active. Roughly 18% stayed inconclusive and do not appear here. No stated cut-off is given here; in the data, active means normalized growth mostly below about 0.91 (no sharp cut-off); inconclusive means no clear call, values can overlap the other calls; inactive means mostly above about 0.92. The list shows a part of the results.

Assay: chemical genetic growth profiling, strain panel (AID 1159580);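 further: tested at 20 µM; growth read once vehicle control cultures reached saturation at 30 °C; 1 = growth at the plate median or of vehicle wells; lower values mean less growth of the strain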
Conditions: S. cerevisiae deletion strains, growth OD

Measured: normalized growth

COc1cc(/C=C/C(=O)N2CCC=CC2=O)cc(OC)c1OC
inactive: locus YAL021C, strain ccr4, hits give low values 0.948 | locus YAL026C, strain drs2, hits give low values 1 | locus YAL030W, strain snc1, hits give low values 1 | locus YBL061C, strain skt5, hits give low values 0.993 | locus YBR009C, strain hhf1, hits give low values 1.06 | locus YBR023C, strain chs3, hits give low values 0.994 | locus YBR171W, strain sec66, hits give low values 0.995 | locus YBR231C, strain swc5, hits give low values 1.01 | locus YBR279W, strain paf1, hits give low values 0.968 | locus YCL011C, strain gbp2, hits give low values 1 | locus YCL016C, strain dcc1, hits give low values 1.01 | locus YCL061C, strain MRC1, hits give low values 1.01 | locus YCL069W, strain vba3, hits give low values 0.998 | locus YCR088W, strain abp1, hits give low values 0.996 | locus YDL005C, strain med2, hits give low values 1 | locus YDL040C, strain nat1, hits give low values 0.996 | locus YDR001C, strain nth1, hits give low values 0.992 | locus YDR069C, strain doa4, hits give low values 0.996 | locus YDR137W, strain rgp1, hits give low values 0.856 | locus YDR159W, strain sac3, hits give low values 1.08 | locus YDR195W, strain ref2 1.06 | locus YDR297W, strain sur2, hits give low values 0.997 | locus YDR334W, strain swr1, hits give low values 1.01 | locus YDR335W, strain msn5, hits give low values 1 | locus YDR392W, strain spt3, hits give low values 0.886 | locus YEL003W, strain gim4, hits give low values 1 | locus YEL037C, strain rad23, hits give low values 0.998 | locus YEL061C, strain CIN8 (second series), hits give low values 0.996 | locus YER015W, strain faa2, hits give low values 1.01 | locus YER016W, strain bim1, hits give low values 1.02 | locus YER111C, strain swi4, hits give low values 1.01 | locus YER155C, strain BEM2 (second series), hits give low values 1.06 | locus YFR010W, strain ubp6, hits give low values 0.99 | locus YGL167C, strain pmr1, hits give low values 1 | locus YGL173C, strain kem1, hits give low values 0.995 | locus YGL227W, strain vid30, hits give low values 1.01 | locus YGL240W, strain doc1, hits give low values 1.08 | locus YGL253W, strain hxk2, hits give low values 0.984 | locus YHR013C, strain ard1, hits give low values 0.938 | locus YHR027C, strain rpn1, hits give low values 0.995 | locus YHR030C, strain SLT2, hits give low values 0.935 | locus YHR079C, strain IRE1, hits give low values 0.953 | locus YHR142W, strain chs7, hits give low values 0.944 | locus YJL092W, strain hpr5, hits give low values 0.994 | locus YJL095W, strain BCK1 (second series), hits give low values 1.01 | locus YJL095W, strain BCK1, hits give low values 0.97 | locus YJL115W, strain asf1, hits give low values 1.03 | locus YJL129C, strain trk1, hits give low values 0.994 | locus YJL154C, strain vps35, hits give low values 0.998 | locus YJL164C, strain tpk1, hits give low values 0.979 | locus YJL166W, strain qcr8, hits give low values 1 | locus YJL187C, strain SWE1, hits give low values 0.996 | locus YJR066W, strain TOR1, hits give low values 0.883 | locus YKL160W, strain elf1, hits give low values 0.918 | locus YKR026C, strain gcn3, hits give low values 0.986 | locus YKR091W, strain srl3, hits give low values 1 | locus YLL001W, strain dnm1, hits give low values 1.01 | locus YLL026W, hits give low values 1.01 | locus YLL041C, strain sdh2, hits give low values 0.992 | locus YLR027C, strain aat2, hits give low values 0.988 | locus YLR113W, strain HOG1, hits give low values 0.941 | locus YLR221C, strain rsa3, hits give low values 0.97 | locus YLR258W, strain gsy2, hits give low values 1.03 | locus YLR262C, strain YPT6 (second series), hits give low values 0.886 | locus YLR320W, strain mms22, hits give low values 1.01 | locus YLR342W, strain FKS1, hits give low values 0.998 | locus YLR357W, strain rsc2, hits give low values 1.13 | locus YLR370C, strain arc18, hits give low values 0.986 | locus YLR384C, strain iki3, hits give low values 1 | locus YML120C, strain ndi1, hits give low values 0.972 | locus YMR058W, strain fet3, hits give low values 0.993 | locus YMR125W, strain sto1, hits give low values 1.07 | locus YMR129W, hits give low values 1.01 | locus YMR205C, strain PFK2, hits give low values 1.06 | locus YMR231W, strain pep5, hits give low values 0.998 | locus YNL071W, strain lat1, hits give low values 0.975 | locus YNL183C, strain NPR1, hits give low values 0.93 | locus YNL209W, strain ssb2, hits give low values 0.997 | locus YNL248C, strain rpa49, hits give low values 0.972 | locus YNL322C, strain KRE1 (second series), hits give low values 1.02 | locus YNR049C, strain mso1, hits give low values 0.999 | locus YOR001W, strain rrp6, hits give low values 0.945 | locus YOR070C, strain gyp1, hits give low values 1.02 | locus YOR080W, strain dia2, hits give low values 1.01 | locus YOR083W, strain WHI5, hits give low values 0.951 | locus YOR106W, strain vam3, hits give low values 0.964 | locus YOR231W, strain MKK1, hits give low values 0.954 | locus YOR265W, strain rbl2, hits give low values 0.996 | locus YOR270C, strain vph1, hits give low values 0.976 | locus YOR290C, strain snf2, hits give low values 0.969 | locus YPL051W, strain arl3, hits give low values 0.966 | locus YPL078C, strain atp4, hits give low values 0.939 | locus YPL106C, strain sse1, hits give low values 1.01 | locus YPL240C, strain hsp82, hits give low values 1.01 | locus YPL256C, strain CLN2, hits give low values 0.964
